Assay outcomes (PubChem)
Only some compounds are listed: those with a hit (about 3.2% of all), similar ones and a draw of the others.
CaV13 FRET inh = Primary screen for inhibitors of IQ motif and Ca2+-dependent inactivation inhibitor domain binding in CACNA1D, Förster resonance energy transfer in living cells, … | HEK cells, CFP/YFP FRET ICDI-IQ, plate reader, 10 min; percent FRET-ratio fall versus neutral wells | inhibition, % at 12.3 µM | 0.098% of 340,000 active | AID 743397;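 active = mean replicate inhibition of at least 30% and at least 1% of replicates passing that level; inconclusive = only one of the two criteria is met; inactive = neither criterion is met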
DENV2 CPE rescue = inhibitors of DENV2 cytopathic effect. 1.7% of 350,000 active. AID 651640. CPE inhibition, % at 9.99 µM. DENV2-infected cells, cytopathic effect rescue, plate reader; in the data active = CPE inhibition above about 20%, passing the limit was not always enough; inconclusive = no clear call, values can overlap the other calls; tested in BHK-21 cells
ERAP1 inh = ERAP1 (human) enzyme inhibition; Q9NZ08; recombinant ERAP1, Leu-AMC fluorescence, 60 min; inhibition, % at 10.7 µM; 0.15% of 340,000 active;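 active = mean replicate inhibition of at least 30%, or all replicates individually reaching that 30% level; inactive = mean below 30% and not every replicate reaching it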
PGC1a acetyl inh = modulators of PGC1a acetylation; 0.17% of 350,000 active; inhibition, % at 15.6 µM; U2OS PGC1a acetylation, AlphaScreen anti-acetyl-lysine; with virally co-expressed GCN5 acetyltransferase;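 active = every replicate shows inhibition of at least 40%; inconclusive = mean inhibition at least 40% but some replicate below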
Ecoli rRNA inh = selective bacterial rRNA inhibition in E. coli. E. coli WT GFP vs humanized-ribosome RFP mutants, fluorescence, 24 h; stronger effect = lower value; DMSO median 0, no signal -100. GFP signal change (wild-type ribosome), % (no concentration beside the values). 1.6% of 350,000 active. AID 720706;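 active = significant combined selectivity score with lowered wild-type GFP, culture density cut under 30%, mutant RFP and density less affected; inactive = any of these conditions unmet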
INS-1E GSIS act = GLuc luminescence reporter in INS-1E cells, primary screen for activators of glucose-dependent secretion of insulin; activation, % at 16.6 µM; INS-1E GLuc reporter insulin secretion, 2-3 h; 0.61% of 370,000 active;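 active = lowest replicate activation of at least 40%, so every replicate reaches that level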
AID977621 = wild-type E. coli growth inhibition versus H69 humanized strain – H69 mutant RFP, wild-type GFP, cherry-pick, dose response. activity change, negative = inhibition at 50 µM. shares compounds with Ecoli rRNA inh. 1,900 tested, under 10 active. fluorescence, 24 h;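 active = Wild-type ribosome reporter drop at least double the humanized mutant ribosome reporter drop, growth loss under a set limit; inconclusive = no clear call, values can overlap the other calls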;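 note: wild-type GFP and H69 mutant RFP strains grown together 50/50 in each well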
AID977628 = growth of wild-type and h24-humanized E. coli strains – h24 mutant RFP vs wild-type GFP, cherry-pick, dose response | shares compounds with Ecoli rRNA inh | 1,900 tested, under 10 active | activity change, negative = inhibition at 50 µM | E. coli WT GFP strain growth, fluorescence, 24 h | AID 977628;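 active = compound lowering the normal-ribosome reporter at least twice as much as the humanized-ribosome reporter, growth loss under a set limit; inconclusive = no clear call, values can overlap the other calls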;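 note: wild-type GFP and h24 humanized RFP strains co-cultured 1 to 1 per well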
Hits are given with their value; . = inactive; ? = inconclusive; / = not tested or not shown.

SMILES	CaV13 FRET inh	DENV2 CPE rescue	ERAP1 inh	PGC1a acetyl inh	Ecoli rRNA inh	INS-1E GSIS act	AID977628	others
N#Cc1ccc(-c2ccc([C@H]3[C@@H](CO)N4CCCCN(C(=O)Cc5ccccc5)C[C@H]34)cc2)cc1	/	.	.	.	.	.	/
COc1ccc(CN2CCCC(C(=O)c3cccc(Cl)c3)C2)cc1 (stereo not given)	.	.	.	.	.	.	/
C[C@]12CCC(=O)C[C@H]1CC[C@@H]1[C@@H]2CC[C@]2(C)C(=O)CC[C@@H]12	/	.	.	.	-27	.	?
CN1CCC(c2c[nH]c3ccccc23)C1 (stereo not given)	.	.	.	/	-23	.	?	AID977621=.
Cc1c(-c2cccc(Cl)c2)nc2ccccc2c1C(=O)N1CCC2(CC1)OCCO2	/	.	.	/	-23	.	?
Nc1c(C(=O)NCCN2CCOCC2)c2nc3ccccc3nc2n1Cc1ccccc1	.	.	.	.	-36	.	?
O=C(c1cc(-c2ccccc2)nc2ccccc12)N1CCC2(CC1)OCCO2	.	.	.	.	.	.	/
Cc1ccc(OC(=O)N(C)C[C@H]2OCc3ccccc3-c3c(n(C)c4ccccc34)C(=O)N([C@@H](C)CO)C[C@H]2C)cc1	/	.	.	.	.	.	/
Cc1ccc(-c2cc(-c3ccc(C)cc3)[n+](-c3ccc(C(=O)[O-])cc3)c(-c3ccc(C)cc3)c2)cc1	.	.	/	.	-21	.	?
O=C(c1ccc(Cl)cc1)C1CCCN(Cc2cccc3cnccc23)C1 (stereo not given)	.	.	.	.	-25	.	?
Cc1ccc(-c2cc(-c3ccc(C)cc3)[n+](-c3ccccc3)c(-c3ccc(C)cc3)c2)cc1	/	/	/	.	/	/	/
O=C(c1cccc(Cl)c1)C1CCCN(Cc2cccc3cnccc23)C1 (stereo not given)	.	.	.	.	.	.	/
CSc1ncc(CN2CCCC(C(=O)c3cccc(Cl)c3)C2)cn1 (stereo not given)	.	.	.	/	-21	.	.	AID977621=.
